# Screens from PubChem.
# Rows were chosen to be rich in hits. Some 1% of all compounds tested hit in one or more screens of this group.
# F-actin modifier: cytoskeleton assembly modification. HUVEC TNFa F-actin phalloidin imaging, high content. inhibition, % at 2 µM. 91,000 compounds, 0.18% hits. AID 836;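 active means inhibition above the batch mean plus 3 SD and confirmed as a hit by visual image inspection, cut at about 30% in these data, passing the limit was not always enough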
# VCAM1 TNFa inh: reduces TNF alpha induced VCAM1 expression in HUVEC; inhibition, % at 2 µM; 95,000 compounds, 0.48% hits; HUVEC TNFa-induced VCAM-1 immunofluorescence, high-content imaging;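 active means inhibition above the batch mean plus 3 SD, with images confirmed as a hit by eye, cut at about 37% in these data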
# TNFa cytotox: HUVEC cytotoxicity counter-screen, TNF alpha stimulated; cell count reduction, % at 2 µM; 93,000 compounds, 0.17% hits; HUVEC TNFalpha-stimulated, Hoechst cell count, imaging;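 active means cell count reduction exceeding the screen mean by over 5 SD, scaled to untreated wells per plate, cut at about 78% in these data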;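 further: cells counted after 24 h of TNF alpha exposure following the 1 h pretreatment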
# E-sel TNF inh: blocks E-selectin expression induced by TNF alpha; HUVEC TNFa-induced E-selectin immunofluorescence, high content; inhibition, % at 2 µM; AID 1246; 120,000 compounds, 0.71% hits;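 active means inhibition above the batch mean plus 3 SD, and confirmed as a hit on visual image review, cut at about 43% in these data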
# Numbers stand for hits; - = inactive; ? = inconclusive; . = no result shown.
SMILES,F-actin modifier,VCAM1 TNFa inh,TNFa cytotox,E-sel TNF inh
CCOC(=O)c1cnc(-n2nc(C)cc2C)nc1NCCO,-,-,-,-
COC(=O)CNC(=O)Cn1ccc2ccccc2c1=O,-,-,-,-
CC1CCCCC1NCC(=O)NCc1ccc(F)cc1 (stereo not drawn),.,.,.,-
Cc1nnc(SCC(=O)N(C)c2ccccc2)n1Cc1ccccc1,.,.,.,89
COc1ccc(CSCC(=O)Nc2ccccc2SC)cc1,.,.,.,-
CC(c1ccco1)N(C(=O)c1ccc(Cl)s1)c1ccccn1 (stereo not drawn),-,-,-,.
O=C(NCC1CC1)C1CCCN(S(=O)(=O)c2ccc(-n3cnnn3)cc2)C1 (stereo not drawn),-,-,-,61.9
O=C(c1cccs1)N(C(=O)c1cccs1)c1ccc(Br)cn1,-,-,-,45
CCC(C)Sc1nnc(CSc2nc3nc(C)cc(C)n3n2)o1 (stereo not drawn),-,-,-,-
Nc1nc(SCC(=O)Nc2ccc([N+](=O)[O-])cc2)n[nH]1,.,.,.,-
O=C(/C=C/Nc1ccc(F)cc1F)c1cccs1,.,.,.,-
Cc1cc(C)n(C(=O)CNC(=O)CCc2ccccc2)n1,-,-,-,99
CCC(=O)Nc1ccc(C(=O)NCCCn2ccnc2)cc1,.,.,.,-
Cc1nn(-c2ccccc2)c2sc(C(=O)O)cc12,.,.,.,97
O=c1cc(CSc2ccccn2)c2ccccc2[nH]1,-,-,-,-
Cc1ccc2cccc(Oc3ncnc4scc(-c5ccccc5)c34)c2n1,.,.,.,-
COc1cc(-c2noc(CCC(=O)Nc3cccnc3)n2)cc(OC)c1OC,-,-,-,62.0
O=S1(=O)N=C(N/N=C/c2ccc(Br)o2)c2ccccc21,.,.,.,-
COc1ccc(Br)cc1CN(C)CC(=O)Nc1cccc(S(N)(=O)=O)c1,.,.,.,-
N#C/C(C(=O)NCc1ccco1)=C1/SC(Cc2ccc(Cl)cc2)C(=O)N1c1ccccc1 (stereo not drawn),-,-,-,-
COc1ccc(S(=O)(=O)N2CC3C4C=CC(C4)C3C2)cc1 (stereo not drawn),-,-,-,-
CCOc1ccc2[nH]c(=O)c(CN(Cc3ccccc3)C(=O)N3CCCC3)cc2c1,50,-,-,-
O=C(NC(=S)N(Cc1ccccc1)c1ccccn1)C1CCCCC1,.,.,.,-
N#Cc1c(-c2ccccc2)ccn(Cc2ccc(Cl)cc2)c1=O,-,-,-,.
Cc1ccc(-n2ncc(C(=O)NCc3ccc4c(c3)OCO4)c2NC(=O)c2ccco2)cc1C,-,-,-,-
SMILES,F-actin modifier,VCAM1 TNFa inh,TNFa cytotox,E-sel TNF inh
CCOc1cccc(C(=O)Nc2cccc(-c3nc4ncccc4o3)c2C)c1,.,.,.,-
Cc1cccc(-c2noc(CN(C(=O)C(c3ccccc3)c3ccccc3)C(C)C)n2)c1,-,-,-,.
CCOC(=O)N1CCC(N2CCN(S(=O)(=O)c3ccc4ccccc4c3)CC2)CC1,-,-,-,-
COc1ccc(Br)cc1C(=O)Nc1ccc(O)cc1,-,-,-,-
COc1ccc(C2CC(=O)N(C)c3ccccc3S2)cc1 (stereo not drawn),.,.,.,-
CCCc1c(O)c2ccccc2[nH]c1=O,-,-,-,52
Cc1cc(C)n(C(=O)c2ccc(NC(=O)C3COc4ccccc4O3)cc2)n1 (stereo not drawn),?,98,85,-
O=C(NC(NC1CCS(=O)(=O)C1)C(=O)c1cccs1)c1ccccc1 (stereo not drawn),-,94,-,-
CCOC(=O)C1CCCN(c2ncnc3c2cnn3-c2ccc(OC)cc2)C1 (stereo not drawn),-,-,-,.
CC(C(=O)Nc1ccccc1-c1ccccc1)N(C)Cc1nc2ccccc2c(=O)[nH]1 (stereo not drawn),.,.,.,-
CCOC(=O)c1cnc(-n2nc(C)cc2C)nc1NCc1ccccc1,-,92,-,.
CCOc1cc(S(=O)(=O)Nc2ccccc2CC)ccc1Cl,-,98,79,-
CC(C)(C)c1ccc(OCCCNCc2ccccc2)cc1,.,.,.,95
CCOC(=O)c1ccc(/C=C2/C=C(c3ccccc3)N(c3ccc(Cl)c(C(=O)O)c3)C2=O)cc1,.,.,.,-
Cc1cc(/C=C(\C#N)C(=O)NCCc2c[nH]c3ccccc23)c(C)n1C,.,.,.,-
CCCc1nnc(SCC(=O)O)n1/N=C/c1ccc2c(c1)OCO2,.,48,-,-
C#CCN1C(=O)C(O)(CC(=O)c2cccc(OC)c2)c2ccccc21 (stereo not drawn),-,-,-,85
C=CCNC(=O)COC(=O)/C=C/c1cccs1,.,.,.,-
O=C(NN=C1CCN(Cc2ccccc2)CC1)c1ccccc1,.,.,.,68
Nc1nnc(SCC(=O)NCc2ccc3c(c2)OCO3)s1,-,93,-,-
CC(C)CSc1ccc(S(=O)(=O)NCC(=O)O)cc1[N+](=O)[O-],.,.,.,-
CO/N=C/C(=N\Nc1ccc(C)cc1)C(=O)c1ccc(OC)cc1,-,40.1,-,-
CCC(C)(C)NC(=O)CN(C(=O)c1snc(C(N)=O)c1N)c1ccc(OC)c(OC)c1,-,-,-,76
COc1cccc(Nc2nc(C)cc(C)c2C#N)c1,-,-,-,-
CCn1cc(C(=O)O)c(=O)c2cc(F)c(N3CCN(C(=O)Nc4ccccc4)CC3)cc21,.,.,.,-
SMILES,F-actin modifier,VCAM1 TNFa inh,TNFa cytotox,E-sel TNF inh
COCCCNC(=O)CN(Cc1ccc(Cl)cc1)S(C)(=O)=O,-,.,97,-
CN1C(=O)S/C(=C/c2ccccc2OCc2ccc(C(=O)O)cc2)C1=O,.,.,.,-
O=C(CCc1ccccc1)NCCC1=CCCCC1,.,.,.,74.9
COc1cc(NC(=O)Cn2ncc(Cl)c(Cl)c2=O)c(C)cc1[N+](=O)[O-],.,.,.,83
COc1cc(/C=C(/C#N)C(=O)NCCc2c[nH]c3ccccc23)ccc1OCc1ccccc1F,-,37,-,-
CCCn1nnc(NC(=O)c2cccc(OCC(C)C)c2)n1,.,.,.,93
COC(=O)c1ccc(S(=O)(=O)NCc2cccc(OC)c2)n1C,-,-,-,63.9
Cc1ccc(S(=O)(=O)Nc2ccc(NC(=O)Nc3ccc(F)cc3F)cc2)cc1,.,.,.,82.0
Cc1ccc(C(=O)NCC2CCCO2)cc1N1CCCC1=O (stereo not drawn),-,-,-,66
COc1cccc(CNC(=O)C2CCCN(S(=O)(=O)c3c(C)n[nH]c3C)C2)c1 (stereo not drawn),-,-,79,.
CC(/C=N/NC(=O)c1cc(-c2ccc(Cl)cc2)nc2ccccc12)=C\c1ccco1,-,80.3,-,-
Cc1nc([N+](=O)[O-])c(Br)n1CC(=O)c1ccccc1,.,-,-,-
COCCCNCCCOc1ccc(C(C)(C)c2ccccc2)cc1,.,.,.,-
Cc1nn(-c2cc(C)c3ccccc3n2)c2c1C1C(C2)C1(C)C (stereo not drawn),-,60,-,-
CCOc1cc(C(=O)NCCCn2ccnc2)cc(OCC)c1OCC,.,.,.,88.3
CCCCc1nnc(NC(=O)CSc2nc(=O)cc(N)n2-c2cccc(C)c2)s1,-,-,-,-
COc1ccc(-c2noc(CCC(N)=O)n2)cc1OC,-,-,-,79.9
